HCV inh = qHTS Assay for Inhibitors of Hepatitis C Virus (HCV); 3.4% of 340,000 active; AID 651820, 2012; Potency, µM (top dose mostly 41.8 µM), for the others: at the top dose activity change, negative = inhibition, actives largely listed as inhibitors; Huh7.5.1 HCVcc-Cre infection, luciferase reporter, 44 h; active = well fitted inhibition curve with a large enough effect; inconclusive = small, poorly fitted or top-dose-only effect, or another doubt; inactive = no such curve, though single readings can be large or run the other way; note: potency is the fitted concentration of half-maximal effect
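Cells (1,000/well) were plated 4 h before compound, then infected with HCVcc-Cre virus (~0.5 moi). After 44 h further culture, infection was read as luciferase luminescence following a 15 min substrate incubation at room temperature.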
VACV Venus inh = qHTS for Stage-Specific Inhibitors of Vaccinia Orthopoxvirus: Venus Reporter Primary qHTS. Vaccinia virus Venus reporter expression, fluorescence. Potency, µM (series often up to 36.5 µM), for inactives: top-dose activity change, negative = inhibition, usual class: inhibitors. 0.46% of 330,000 active; calls by dose curve; tested in A549 cells; note: potency is the fitted concentration of half-maximal effect; nearly all actives have a fitted effect of over 30% in size
Vaccinia mCherry = qHTS for Stage-Specific Inhibitors of Vaccinia Orthopoxvirus: mCherry Reporter Primary qHTS | Potency, µM (titrated, usually from 36.5 µM), for inactives: at the top dose activity change, negative = inhibition, most hits filed as inhibitors | 0.63% of 310,000 active | Vaccinia virus mCherry reporter infection, fluorescence; calls by dose curve; tested in A549 cells; note: potency is the fitted concentration of half-maximal effect; nearly all actives have a fitted effect of over 35% in size
Lassa entry inh = qHTS for Inhibitors of binding or entry into cells for Lassa Virus | Lassa virus pseudotype entry inhibition, cell reporter | 1.2% of 300,000 active | Potency, µM (doses to about 37.9 µM), without a hit: top-dose activity change, negative = inhibition, most hits filed as inhibitors; calls by dose curve; tested in HEK293 cells; note: potency is the fitted concentration of half-maximal effect; nearly all actives have a fitted effect of over 50% in size
HCMV inh = qHTS Assay for inhibitors of the human cytomegalovirus (HCMV). 4.5% of 410,000 active. AID 1259415, 2018. HFF cells, HCMV-luciferase reporter, 72 h; stronger effect = lower value. activity change, negative = inhibition, % at 57.5 µM; in the data active = activity change below about -60%; inconclusive = no clear call, values can overlap the other calls; inactive = above about -39%
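Two-dose cell screen: HFF monolayers treated with compounds and infected with luciferase-expressing HCMV at 1 PFU/cell, 72 h at 37C, then lysed for luciferase measurement.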
MARV entry inh = qHTS for inhibitors of binding or entry into cells for Marburg Virus; Marburg virus pseudotyped entry inhibition, cell reporter; Potency, µM (highest dose often 37.8 µM), for the others: at the highest dose activity change, negative = inhibition, hits mostly inhibitors; 1.8% of 300,000 active; AID 540276, 2011; calls by dose curve; tested in HEK293 cells; note: potency is the fitted concentration of half-maximal effect
Numbers without * were called inactive; i = inactive; ? = inconclusive; / = no result given; + = active, no number; ! = repeats disagree; [ ] = another dose, or the depositor's remark. Sampled rows, rich in hits. Any-hit rate of the full collection: about 7.8%. % is set by controls: 0 for no effect and ±100 for the full control effect.

SMILES | HCV inh | VACV Venus inh | Vaccinia mCherry | Lassa entry inh | HCMV inh | MARV entry inh
CCC(C)Oc1cc(-c2ccnc(Nc3cccc(Cl)c3)n2)ccn1 (stereo not given) | 12.1% | ? | ? | / | -86.5* | /
Cc1ccc2[nH]c3c(c2c1)CCCC3NC(=O)CCl (stereo not given) | ? | -29.4% | -25.2% | 8.91µM* | / | 5.62µM*
Cn1c(-c2cccnc2)cc2cnc(Nc3ccc4c(c3)OCCO4)cc21 | / | / | / | / | 43.0 | /
CCCNC(=O)c1ccc(N2CCC3(CC2)CC(c2ccccc2)=NO3)c([N+](=O)[O-])c1 | ? | -13.7% | -9.1% | / | -16.2 | /
Cn1c(SCC(=O)Nc2ccccc2)nc2ccccc2c1=O | ? | -10.8% | -9.0% | ? | ? | 3.98µM*
C=CCOC(=O)N[C@H](c1ccco1)C(C(C)=O)C(C)=O | / | / | / | / | / | 8.6%[14.2 µM]
COc1ccc(N2CCN(c3cc(C)nc4ccc(OC)cc34)CC2)cc1 | 6.31µM* | -20.8% | -29.2% | ? | -3.2 | ?
CCOC(=O)c1c(CN(CC)CC)oc2ccc(OC)cc12 | -4.6% | 0.1% | -8.8% | -0.3% | 7.0 | -17.3%[46.1 µM]
Cc1cccc(Cn2cccc2CNS(=O)(=O)c2ccccc2F)c1 | / | 21.5% | -0.9% | -2.1%[46.1 µM] | 2.0 | /
COc1ccc(NC(=O)Cn2c(SCc3ccc(F)cc3)nc3cccnc32)c(OC)c1 | / | -16.4% | -14.2% | 24.7%[46.1 µM] | 33.5 | /
CC[C@]12c3[nH]c4ccc(OC)cc4c3CCN1C(=O)C(CC(=O)NCC13CC4CC(CC(C4)C1)C3)C[C@@H]2C(=O)N1CCN(C(=O)c2ccco2)CC1 (stereo not given in full) | 0.1% | 0.0% | -6.9% | / | / | -1.1%
CC(CNC(=O)c1sc2ncccc2c1-n1cccc1)c1ccccc1 (stereo not given) | / | -8.1% | -7.5% | -7.0%[46.1 µM] | -29.3 | /
Oc1ccc(C[C@H]2CN([C@@H](Cc3ccc(O)cc3)CN3CCC[C@@H]3CN3C(=S)NC[C@@H]3Cc3ccccc3)C(=S)N2CC2CCCCCC2)cc1 | / | ? | ? | / | -97.2* | /
CCOC(=O)c1cc2c(ccn2-c2ccc(F)cc2)n1CC(=O)N1CCN(C(=O)c2ccco2)CC1 | ? | -0.8% | -2.1% | 9.2µM* | -20.6 | 3.3%
COc1ccccc1NC(=O)Nc1nc(-c2cccnc2)nc2ccccc12 | / | / | / | / | / | 7.08µM*
CC(C)(C)c1ccc(OCc2ccc(C(=O)N3CCOCC3)o2)cc1 | ? | ? | -22.7% | 7.94µM* | -70.8* | ?
COc1ccc(NC(=S)Nc2ccc(C)c(S(=O)(=O)N3CCCCC3)c2)cc1 | ? | / | / | -3.9% | / | 14.6µM*
CCn1c(C)nc2cc(C(=O)N/N=C/c3cccc(OC)c3O)ccc21 | ? | ? | 10µM* | ? | -15.3 | ?
N#Cc1ccc2c(=O)n(-c3ccccc3)sc2c1 | / | -24.3% | -25.9% | / | 45.3 | /
Oc1ccc2c3c1O[C@H]1c4[nH]c5ccccc5c4C[C@@]4(O)C(C2)N(CC2CC2)CCC314 (stereo not given in full) | / | -6.1% | -18.0% | 18.3µM* | / | 16.4µM*
O=C(O)c1ccc([N+](=O)[O-])c(CS(=O)(=O)c2ccccc2)c1 | -0.8% | -25.5% | -6.3% | -12.1% | -27.5 | 7.5%
CC(C1CC2CCC1C2)N1CC(O)=C(c2nc3ccccc3[nH]2)C1=N (stereo not given) | ? | 5.01µM* | 7.08µM* | -1.7% | -23.8 | ?
OC1(c2cccnc2)CCN(Cc2ccc3c(c2)CN(Cc2ccc(F)c(F)c2)CCO3)CC1 | / | -10.6% | -12.0% | / | / | /
COc1ccc(CNC(=O)c2ccc(NC(=O)N3CCCCc4ccccc43)cc2)cc1 | / | -14.8% | -11.5% | 0.2%[46.1 µM] | 31.8 | /
COc1ccc(C(CC(=O)N2CCCCC2)NC(=O)C(F)(F)F)cc1 (stereo not given) | 15.4% | 4.8% | i | -0.7% | -9.3 | 5.1%[46.1 µM]
SMILES | HCV inh | VACV Venus inh | Vaccinia mCherry | Lassa entry inh | HCMV inh | MARV entry inh
COc1ccc(-c2cc(C(=O)Nc3ccc(C(N)=O)cc3)c3ccccc3n2)cc1OC | ? | 11.1% | -0.2% | -21.5% | -91.5* | ?
CCOc1ccc(/C=N/OCC(=O)Nc2ccc(OCc3ccccc3)cc2)cc1OC | -13.3% | -7.9% | -16.4% | -0.7% | 17.0 | ?
CCc1ccc2oc(C(=O)NCCc3ccc(OC)c(OC)c3)cc(=O)c2c1 | / | -11.9% | -6.1% | -22.0%[46.1 µM] | -39.2 | -24.3%[46.1 µM]
O=C(CCl)NN1C(=O)NC2(CCCCC2)C1=O | 5.4% | / | / | / | -33.4 | /
COc1ccc(OCCSc2ccc(S(=O)(=O)N3CCCC3)cn2)cc1 | 11.2µM* | / | / | / | -38.0 | /
Clc1ccc2c(NCc3ccccn3)ccnc2c1 | ? | / | / | / | -72.1* | /
C#CCn1c(=NC(=O)c2ccc(S(=O)(=O)N3CCc4ccccc4C3)cc2)sc2cc(S(N)(=O)=O)ccc21 | -20.1% | 7.94µM* | 6.31µM* | 9.2µM* | / | 14.1µM*
O=C(Cc1ccc(F)cc1)NCCc1csc2nc(-c3ccccc3F)nn12 | / | -19.2% | -12.5% | -11.3%[46.1 µM] | 3.8 | /
O=C(CCS(=O)(=O)c1nc(-c2cccs2)cc(C(F)(F)F)n1)Nc1cc(Br)ccc1O | / | -9.9%[7.34 µM] | -13.9%[7.34 µM] | ? | -99.6* | ?
CCCCOc1ccc(CSCCN=C(N)N)cc1 | ? | ? | ? | ? | -62.1* | ?
CC1(C)NC(=O)N(CCCOc2ccc(Br)cc2Cl)C1=O | ? | -18.8% | -8.8% | 87.7%[14.3 µM] | 20.2 | -8.0%
COc1ccc(CCNC(=O)Cn2nc(C)n3c(cc4cc(F)ccc43)c2=O)cc1OC | / | 0.4% | -6.6% | / | 23.4 | -2.0%[46.1 µM]
N#Cc1ccc2c(c1)C[C@]1(CCCCN3C(=O)c4ccccc4C3=O)Oc3c(c(=O)oc4ccc(F)cc34)[C@@H]2O1 | / | / | / | / | / | -26.1%[14.2 µM]
O=C(COC(=O)c1cccc(F)c1)Nc1ccc(Cl)cn1 | 8.0% | / | / | / | -99.3* | /
Cc1ccc2nc(-c3ccc(SCC(=O)Nc4nnc(C)s4)nc3)[nH]c2c1 | 1.0% | 11.2µM* | ? | ? | 27.1 | ?
COC(=O)CC1=C(C(=O)OC)C(c2cccc(OCC(N)=O)c2)C(C#N)=C(N)O1 (stereo not given) | -9.8% | 4.1% | -5.1% | 1.5% | -101.2* | -29.8%
